From the supplement of paper PMC10849652
Of roughly 8,800 targets only a part is listed; those with a hit were picked by preference. About 0.5% of all pairs of compound and target were hits. A number with no mark means an inactive call.

Experiments:
Assay in all cases: log2 fold change, soluble protein after heating vs DMSO (PISA); higher = thermal stabilisation; K562 lysate, 10 uM; active = over 0.2 and 3.5 SD of the protein, either way, in both replicates (recomputed)
nilotinib = compound: Cc1cn(-c2cc(NC(=O)c3ccc(C)c(Nc4nccc(-c5cccnc5)n4)c3)cc(C(F)(F)F)c2)cn1 [nilotinib]
Summary of the method: (§1)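 Values give the log-two fold change in thermal stability against solvent controls, from duplicates. Crude K562 extract at 1 mg/mL protein, made by dounce homogenisation in PBS pH 7.4 with 1 mM MgCl2, was treated with 10 μM compound for 30 min. After 3 min heating across 48°C-58°C, aliquots were pooled, adjusted to 0.5% NP-40 at 4°C and centrifuged at 21,000xg for 90 min. The supernatant was measured by TMTpro 16plex LC-MS/MS with channel sums equalised.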

[1] = compound: Cc1nc(Nc2n[nH]c3c2CN(C(=O)N[C@H](CN(C)C)c2ccccc2)C3(C)C)c2sccc2n1
Summary of the method: as §1

dasatinib = compound: Cc1nc(Nc2ncc(C(=O)Nc3c(C)cccc3Cl)s2)cc(N2CCN(CCO)CC2)n1 [dasatinib]
Summary of the method: as §1

[2] = compound: Cc1ncc(-c2ccnc(Nc3ccc(S(C)(=O)=O)cc3)n2)n1C(C)C
Summary of the method: as §1

[3] = compound: Cn1cc(-c2ccc3c(c2)CCN3C(=O)Cc2cccc(C(F)(F)F)c2)c2c(N)ncnc21
Summary of the method: as §1

quisinostat = compound: Cn1cc(CNCC2CCN(c3ncc(C(=O)NO)cn3)CC2)c2ccccc21 [quisinostat]
Summary of the method: as §1

tipifarnib = compound: Cn1cncc1[C@@](N)(c1ccc(Cl)cc1)c1ccc2c(c1)c(-c1cccc(Cl)c1)cc(=O)n2C [tipifarnib]
Summary of the method: as §1

[4] = compound: NC(=O)Nc1cc(-c2cccc(F)c2)sc1C(=O)N[C@H]1CCCNC1
Summary of the method: as §1

[5] = compound: NC(=O)c1cnc(N[C@@H]2CCCC[C@@H]2N)nc1Nc1cccc(-n2nccn2)c1
Summary of the method: as §1

[6] = compound: NC1(c2ccc(-c3nc4ccn5c(=O)[nH]nc5c4cc3-c3ccccc3)cc2)CCC1
Summary of the method: as §1

[7] = compound: NCC(=O)Nc1ccc(-n2nc(C(F)(F)F)cc2-c2ccc3c(ccc4ccccc43)c2)cc1
Summary of the method: as §1

vorinostat = compound: O=C(CCCCCCC(=O)Nc1ccccc1)NO [vorinostat]
Summary of the method: as §1

silmitasertib = compound: O=C(O)c1ccc2c(c1)nc(Nc1cccc(Cl)c1)c1ccncc12 [silmitasertib]
Summary of the method: as §1

[8] = compound: O=C1NC(=O)C(c2cnc3ccccn23)=C1c1cn2c3c(cc(F)cc13)CN(C(=O)N1CCCCC1)CC2
Summary of the method: as §1

entospletinib = compound: c1cn2cc(-c3ccc4cn[nH]c4c3)nc(Nc3ccc(N4CCOCC4)cc3)c2n1 [entospletinib]
Summary of the method: as §1

Chain of UniProt Q8N4Q1 (Q8N4Q1 whole entry, looked up): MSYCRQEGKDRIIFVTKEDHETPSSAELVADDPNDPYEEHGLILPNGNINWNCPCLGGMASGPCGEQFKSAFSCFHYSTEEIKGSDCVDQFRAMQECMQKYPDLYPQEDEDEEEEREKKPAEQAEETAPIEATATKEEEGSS
Chain of UniProt Q9NW68 (Q9NW68 whole entry, looked up): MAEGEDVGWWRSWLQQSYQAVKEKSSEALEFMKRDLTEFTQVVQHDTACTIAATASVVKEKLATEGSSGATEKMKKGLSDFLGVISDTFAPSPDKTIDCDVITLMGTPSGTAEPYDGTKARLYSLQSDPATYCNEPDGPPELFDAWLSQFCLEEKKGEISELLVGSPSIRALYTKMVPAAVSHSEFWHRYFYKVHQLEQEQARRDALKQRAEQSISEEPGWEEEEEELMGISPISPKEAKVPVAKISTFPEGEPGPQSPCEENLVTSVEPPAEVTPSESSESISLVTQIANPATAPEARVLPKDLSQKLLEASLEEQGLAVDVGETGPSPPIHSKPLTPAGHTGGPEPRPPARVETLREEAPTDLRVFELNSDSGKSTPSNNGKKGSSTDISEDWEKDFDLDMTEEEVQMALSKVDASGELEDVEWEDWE
Chain of UniProt Q14692 (Q14692 whole entry, looked up): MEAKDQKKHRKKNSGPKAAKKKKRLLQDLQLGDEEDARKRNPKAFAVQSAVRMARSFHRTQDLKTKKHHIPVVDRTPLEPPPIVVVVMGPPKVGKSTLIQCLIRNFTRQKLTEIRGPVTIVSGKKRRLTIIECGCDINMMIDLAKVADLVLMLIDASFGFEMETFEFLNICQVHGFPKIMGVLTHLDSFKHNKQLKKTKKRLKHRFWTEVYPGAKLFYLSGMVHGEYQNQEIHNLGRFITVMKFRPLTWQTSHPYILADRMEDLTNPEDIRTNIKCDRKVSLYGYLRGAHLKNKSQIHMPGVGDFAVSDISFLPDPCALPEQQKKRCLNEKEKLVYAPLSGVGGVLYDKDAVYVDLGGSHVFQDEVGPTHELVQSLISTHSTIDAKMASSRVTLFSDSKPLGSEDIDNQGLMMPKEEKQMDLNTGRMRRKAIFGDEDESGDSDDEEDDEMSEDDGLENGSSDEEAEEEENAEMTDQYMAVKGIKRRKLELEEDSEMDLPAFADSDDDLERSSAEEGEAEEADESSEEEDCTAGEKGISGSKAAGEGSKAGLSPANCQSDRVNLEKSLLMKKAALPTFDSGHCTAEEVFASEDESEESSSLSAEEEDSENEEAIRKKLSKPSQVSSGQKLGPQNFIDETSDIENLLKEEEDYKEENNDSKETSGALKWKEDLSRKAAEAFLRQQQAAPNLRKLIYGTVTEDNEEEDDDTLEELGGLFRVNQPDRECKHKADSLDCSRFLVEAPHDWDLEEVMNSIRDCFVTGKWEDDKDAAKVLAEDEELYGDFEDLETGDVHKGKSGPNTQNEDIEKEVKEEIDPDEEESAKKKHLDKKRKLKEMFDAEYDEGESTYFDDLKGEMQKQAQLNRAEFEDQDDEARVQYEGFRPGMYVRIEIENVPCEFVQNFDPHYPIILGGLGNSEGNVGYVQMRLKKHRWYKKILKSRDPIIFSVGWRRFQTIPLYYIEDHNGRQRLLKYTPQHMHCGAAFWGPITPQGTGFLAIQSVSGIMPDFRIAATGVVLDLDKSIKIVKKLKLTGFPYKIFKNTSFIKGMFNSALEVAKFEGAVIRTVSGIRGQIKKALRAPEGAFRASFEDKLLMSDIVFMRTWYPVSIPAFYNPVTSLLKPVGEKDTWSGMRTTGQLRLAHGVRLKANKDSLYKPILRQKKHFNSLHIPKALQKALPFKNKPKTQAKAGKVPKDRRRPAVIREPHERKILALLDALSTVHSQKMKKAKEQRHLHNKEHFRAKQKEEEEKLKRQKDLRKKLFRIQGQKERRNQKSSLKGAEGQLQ
Chain of UniProt Q13111 (Q13111 whole entry, looked up): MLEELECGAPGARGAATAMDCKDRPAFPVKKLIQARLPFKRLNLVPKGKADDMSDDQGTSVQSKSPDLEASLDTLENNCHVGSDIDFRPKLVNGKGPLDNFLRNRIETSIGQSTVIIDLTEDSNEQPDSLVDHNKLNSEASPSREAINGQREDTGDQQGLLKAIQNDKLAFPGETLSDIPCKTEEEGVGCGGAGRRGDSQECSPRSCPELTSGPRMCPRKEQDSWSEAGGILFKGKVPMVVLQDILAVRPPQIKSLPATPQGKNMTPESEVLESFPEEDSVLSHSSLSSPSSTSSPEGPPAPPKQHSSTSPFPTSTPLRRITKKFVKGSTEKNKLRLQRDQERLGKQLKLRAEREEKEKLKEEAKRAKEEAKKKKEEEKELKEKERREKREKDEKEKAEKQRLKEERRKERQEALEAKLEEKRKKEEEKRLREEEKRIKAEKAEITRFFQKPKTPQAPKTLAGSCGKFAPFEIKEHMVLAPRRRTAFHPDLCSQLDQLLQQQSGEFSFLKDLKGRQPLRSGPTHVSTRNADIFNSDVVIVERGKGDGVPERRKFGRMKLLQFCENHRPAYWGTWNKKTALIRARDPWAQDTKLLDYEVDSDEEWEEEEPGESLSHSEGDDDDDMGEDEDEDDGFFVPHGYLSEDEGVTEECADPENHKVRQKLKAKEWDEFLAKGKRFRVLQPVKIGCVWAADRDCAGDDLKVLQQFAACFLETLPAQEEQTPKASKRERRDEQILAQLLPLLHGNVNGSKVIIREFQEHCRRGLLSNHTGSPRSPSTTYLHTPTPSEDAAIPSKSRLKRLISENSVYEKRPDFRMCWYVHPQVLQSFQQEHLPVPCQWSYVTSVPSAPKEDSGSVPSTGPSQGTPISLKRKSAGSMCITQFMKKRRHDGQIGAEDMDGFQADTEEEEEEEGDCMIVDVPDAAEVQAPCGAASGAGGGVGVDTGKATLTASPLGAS
Chain of UniProt Q8WYN0 (Q8WYN0 whole entry, looked up): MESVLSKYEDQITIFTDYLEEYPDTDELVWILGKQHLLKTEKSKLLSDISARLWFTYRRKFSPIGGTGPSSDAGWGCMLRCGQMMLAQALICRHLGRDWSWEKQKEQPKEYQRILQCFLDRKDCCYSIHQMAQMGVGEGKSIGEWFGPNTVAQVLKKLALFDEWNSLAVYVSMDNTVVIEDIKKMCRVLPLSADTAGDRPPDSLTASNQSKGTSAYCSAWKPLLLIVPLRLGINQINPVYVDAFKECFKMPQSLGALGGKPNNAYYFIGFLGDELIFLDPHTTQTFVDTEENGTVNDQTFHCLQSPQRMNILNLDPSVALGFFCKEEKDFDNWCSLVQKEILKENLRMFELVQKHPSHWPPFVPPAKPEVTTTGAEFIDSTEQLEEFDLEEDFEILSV
Chain of UniProt Q9HB09 (Q9HB09 whole entry, looked up): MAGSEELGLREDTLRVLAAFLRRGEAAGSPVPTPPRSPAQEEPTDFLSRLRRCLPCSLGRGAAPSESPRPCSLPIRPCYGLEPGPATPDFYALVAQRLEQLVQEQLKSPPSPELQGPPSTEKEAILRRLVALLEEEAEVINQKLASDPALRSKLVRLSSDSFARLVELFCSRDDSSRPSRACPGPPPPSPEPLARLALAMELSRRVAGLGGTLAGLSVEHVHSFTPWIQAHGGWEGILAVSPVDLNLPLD
Chain of UniProt P20248 (P20248 whole entry, looked up): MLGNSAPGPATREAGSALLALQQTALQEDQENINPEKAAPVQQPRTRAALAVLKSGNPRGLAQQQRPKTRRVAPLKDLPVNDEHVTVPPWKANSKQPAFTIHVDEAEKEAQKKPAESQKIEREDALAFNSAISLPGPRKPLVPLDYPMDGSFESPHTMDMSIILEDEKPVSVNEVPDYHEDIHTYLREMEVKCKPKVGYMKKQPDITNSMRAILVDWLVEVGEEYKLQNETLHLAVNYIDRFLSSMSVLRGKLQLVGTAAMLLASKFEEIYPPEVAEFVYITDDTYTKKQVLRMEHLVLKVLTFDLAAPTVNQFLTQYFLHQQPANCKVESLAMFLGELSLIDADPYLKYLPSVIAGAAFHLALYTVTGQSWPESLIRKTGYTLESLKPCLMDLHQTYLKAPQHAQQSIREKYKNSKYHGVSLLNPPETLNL
Chain of UniProt Q00536 (Q00536 whole entry, looked up): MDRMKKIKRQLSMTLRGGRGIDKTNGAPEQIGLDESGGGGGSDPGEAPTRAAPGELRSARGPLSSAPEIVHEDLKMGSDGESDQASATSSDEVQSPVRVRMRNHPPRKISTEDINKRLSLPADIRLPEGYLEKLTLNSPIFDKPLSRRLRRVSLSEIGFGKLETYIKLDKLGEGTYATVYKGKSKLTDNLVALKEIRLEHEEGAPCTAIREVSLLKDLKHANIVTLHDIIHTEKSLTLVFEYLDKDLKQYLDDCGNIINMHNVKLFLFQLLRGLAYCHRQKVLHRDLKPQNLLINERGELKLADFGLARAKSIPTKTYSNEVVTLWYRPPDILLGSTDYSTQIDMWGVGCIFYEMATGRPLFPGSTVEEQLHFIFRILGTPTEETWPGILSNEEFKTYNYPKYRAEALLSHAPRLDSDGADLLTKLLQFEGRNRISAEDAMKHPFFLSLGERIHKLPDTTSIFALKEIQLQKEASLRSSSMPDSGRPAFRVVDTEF
Chain of UniProt Q96B23 (Q96B23 whole entry, looked up): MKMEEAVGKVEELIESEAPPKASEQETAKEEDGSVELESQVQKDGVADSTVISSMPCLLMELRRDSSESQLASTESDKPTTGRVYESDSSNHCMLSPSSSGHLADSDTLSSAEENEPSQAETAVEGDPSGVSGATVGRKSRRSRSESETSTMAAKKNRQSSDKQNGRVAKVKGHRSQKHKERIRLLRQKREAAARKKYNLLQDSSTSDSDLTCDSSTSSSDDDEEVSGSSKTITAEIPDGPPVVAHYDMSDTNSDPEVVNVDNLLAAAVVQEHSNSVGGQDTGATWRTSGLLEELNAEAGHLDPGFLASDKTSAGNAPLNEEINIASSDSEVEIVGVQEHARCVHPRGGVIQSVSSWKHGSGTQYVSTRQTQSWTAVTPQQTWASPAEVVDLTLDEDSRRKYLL

| Target | log2 fold change (nilotinib) | log2 fold change [1] | log2 fold change (dasatinib) | log2 fold change [2] | log2 fold change [3] | log2 fold change (quisinostat) | log2 fold change (tipifarnib) | log2 fold change [4] | log2 fold change [5] | log2 fold change [6] | log2 fold change [7] | log2 fold change (vorinostat) | log2 fold change (silmitasertib) | log2 fold change [8] | log2 fold change (entospletinib) |
| --- | --- | --- | --- | --- | --- | --- | --- | --- | --- | --- | --- | --- | --- | --- | --- |
| CCPG1 isoform 5 (UniProt Q9ULG6) | 0.067 | 0.017 | 0.013 | 0.087 | 0.004 | -0.021 | -0.033 | 0.029 | 0 | -0.073 | -0.022 | 0.043 | -0.012 | -0.025 | 0 |
| ATG13 isoform 2 (UniProt O75143) | -0.034 | 0.036 | 0.002 | 0.028 | -0.069 | -0.052 | -0.018 | 0.059 | 0 | -0.014 | 0.01 | 0.051 | -0.01 | 0.024 | -0.008 |
| CCNA2 (UniProt P20248) | -0.014 | 0.064 | 0.04 | 0.234 (active) | -0.051 | -0.086 | -0.015 | 0.005 | 0.063 | -0.021 | 0.005 | 0.075 | -0.06 | -0.026 | -0.011 |
| CCDC51 (UniProt Q96ER9) | -0.037 | -0.049 | -0.016 | 0.035 | -0.014 | 0.017 | -0.082 | 0.02 | -0.015 | -0.04 | 0.002 | 0.153 | 0.011 | 0.015 | -0.046 |
| BCKDHB (UniProt P21953) | 0.068 | 0.007 | 0.062 | 0.084 | 0.039 | 0.031 | -0.069 | -0.005 | 0.007 | -0.039 | 0.055 | -0.275 (active) | 0.076 | 0.072 | -0.123 |
| CAMLG (UniProt P49069) | 0.048 | -0.082 | 0.017 | -0.069 | 0.064 | 0.01 | -0.084 | 0.005 | -0.009 | 0.046 | -0.009 | -0.15 | -0.027 | 0.006 | 0.001 |
| CDC25C (UniProt P30307) | 0.039 | -0.037 | 0.042 | -0.048 | 0.004 | 0.056 | -0.004 | 0.025 | 0.015 | 0.05 | -0.019 | -0.271 (active) | 0.009 | 0.026 | -0.01 |
| C18orf25 (UniProt Q96B23) | 0.139 | -0.014 | -0.022 | -0.018 | 0.082 | -0.007 | 0.003 | 0 | 0.011 | -0.008 | 0.03 | 0.089 | -0.147 | -0.034 | 0.036 |
| BCL2L12 (UniProt Q9HB09) | -0.12 | -0.007 | -0.129 | -0.004 | 0.046 | 0.022 | 0.075 | -0.041 | 0.121 | 0.013 | 0.031 | -0.033 | 0.1 | -0.085 | -0.129 |
| CHD5 (UniProt Q8TDI0) | -0.007 | 0.021 | 0.038 | -0.022 | 0.007 | -0.082 | 0.005 | 0.02 | -0.019 | 0.01 | 0.059 | -0.261 (active) | 0.007 | 0.042 | 0.025 |
| C15orf41 (UniProt Q9Y2V0) | -0.041 | 0 | 0.09 | 0.038 | -0.036 | -0.023 | -0.014 | 0.076 | 0.024 | 0 | -0.124 | -0.362 (active) | -0.011 | -0.012 | 0.04 |
| CD63 (UniProt P08962) | -0.053 | 0.098 | -0.034 | -0.032 | 0.005 | -0.08 | 0.126 | -0.006 | -0.043 | -0.009 | -0.1 | 0.123 | -0.039 | -0.173 | 0.077 |
| BLM (UniProt P54132) | -0.002 | 0.014 | -0.013 | 0 | 0.048 | 0.109 | 0.041 | -0.013 | -0.025 | 0.018 | 0.03 | -0.056 | 0.044 | 0.003 | -0.002 |
| CHAF1A (UniProt Q13111) | -0.027 | 0.032 | -0.068 | 0.008 | -0.032 | -0.053 | 0.019 | -0.001 | -0.031 | 0.036 | 0.004 | -0.402 (active) | -0.004 | 0.004 | -0.082 |
| BMS1 (UniProt Q14692) | 0.024 | 0.024 | -0.02 | -0.045 | -0.01 | -0.097 | 0 | 0.006 | 0.015 | -0.019 | 0.024 | -0.037 | 0.04 | 0.033 | 0.045 |
| CHCHD1 (UniProt Q96BP2) | -0.09 | -0.023 | 0.084 | -0.043 | -0.097 | -0.174 | -0.03 | 0 | -0.023 | -0.019 | 0.131 | 0.055 | -0.039 | -0.014 | -0.081 |
| BSDC1 (UniProt Q9NW68) | 0.016 | -0.009 | 0.018 | 0.027 | -0.018 | -0.024 | -0.093 | 0.003 | -0.023 | 0.016 | -0.073 | 0.13 | -0.018 | 0.024 | -0.002 |
| C3 (UniProt P01024) | 0.001 | 0.027 | 0.069 | -0.006 | -0.022 | -0.085 | 0.027 | -0.025 | -0.066 | 0.012 | 0.024 | -0.098 | 0.008 | 0.062 | -0.036 |
| CDK16 isoform 2 (UniProt Q00536) | 0.043 | 0.412 | 0.033 | 0.433 (active) | -0.033 | -0.044 | -0.01 | -0.016 | 0.081 | -0.124 | 0.006 | 0.055 | 0.446 (active) | 0.603 (active) | -0.05 |
| CHCHD4 isoform 2 (UniProt Q8N4Q1) | -0.029 | 0.023 | -0.035 | -0.031 | -0.018 | -0.156 | 0.018 | 0.032 | -0.008 | -0.028 | 0.06 | 0.207 | -0.145 | -0.027 | 0.01 |
| ATG4A (UniProt Q8WYN0) | -0.022 | 0.018 | -0.064 | 0.037 | -0.038 | -0.042 | -0.015 | 0.096 | -0.02 | 0 | -0.059 | -0.543 (active) | 0.034 | 0.001 | 0.004 |
